Experimental data taken from PubChem BioAssay (Tox21).
Inconclusive results are not listed. Values without a mark were called inactive. The call rests on the fitted dose curve; in most records, active means well fitted cell-killing curve with a large enough effect in the repeat runs; inconclusive means weak or mixed curves, or effect the other way; inactive means no such curve, though single readings can be large or run the other way.

Experiment: qHTS assay for small molecule activators of the heat shock response signaling pathway - cell viability counter screen (AID 743209); further: nearly all actives have a fitted effect of over 50% in size
Details: HSE-bla HeLa viability, CellTiter-Glo luminescence, 5 h; series mostly up to 62.6 µM; activity change, negative = cytotoxicity: at the top concentration
Source text: U.S. Tox21 Program National Center for Advancing Translational Sciences [NCATS] NIH Chemical Genomics Center [NCGC] U.S. Environmental Protection Agency [EPA] National Institutes of Environmental Health Sciences [NIEHS] National Toxicology Program [NTP] U.S. Food and Drug Administration [FDA] Tox21 Assay Overview: Various chemicals, environmental and physiological stress conditions may lead to the activation of heat shock response/ unfolded protein response (HSR/UPR). There are three heat shock transcription factors (HSFs) (HSF-1, -2, and -4) mediating transcriptional regulation of the human HSR. To identify the compounds that activate HSR signaling, HSE-bla HeLa cell line (Invitrogen, Carlsbad, CA, USA) containing a beta-lactamase reporter gene under the control of the heat shock response elements was used to screen Tox21 10K compound library. The cytotoxicity of the Tox21 compound library against the HSE-bla HeLa cell line was tested in parallel by measuring the cell viability using CellTiter-Glo assay (Promega, Madison, WI) in the same wells.
Tox21 Assay Protocol Summary: The CellSensor HSE-bla HeLa cells (Invitrogen, Carlsbad, CA, USA) were dispensed at 1500 cells/6uL/well into 1536-well black wall/clear bottom plates using a Multidrop combi (Thermo Fisher Scientific, Waltham, MA) dispenser. After the assay plates were incubated at 37 C and 5% CO2 overnight, 23 nL of compounds dissolved in DMSO, positive controls or DMSO only was transferred to the assay plate by a Pintool station (Kalypsys, San Diego, CA). The plates were incubated at 37 C for 5 h. After 1 uL of LiveBLAzerTM B/G FRET substrate was added using a Flying Reagent Dispenser (FRD, Beckman Coulter, Indianapolis, IN, USA), the plates were incubated at room temperature for 2.5 h, and fluorescence intensity was measured by an Envision plate reader (PerkinElmer, Shelton, CT). For cell viability readout that measures cytotoxicity, 3 ul/well of CellTiter-Glo reagent was added into the assay plates using a FRD. After 30 min incubation at room temperature, the luminescence intensity in the plates was measured using a ViewLux (PerkinElmer) plate reader.
On the % scale 0 is the no-effect control and ±100 the full control effect.

| Compound | activity change, negative = cytotoxicity |
| --- | --- |
| Oc1ccc(CCNCCCCCCNCCc2ccccc2)cc1O | 16.7% |
| O=C(O)c1ccc(O)c(O)c1 | 8.43% |
| N#C[C@@H]1CC(F)(F)CN1C(=O)CNC1CC2CCC(C1)N2c1ncccn1 (stereo not given in full) | 15.5% |
| CC1=CC(=C(c2ccc(N)cc2)c2ccc(N)cc2)C=CC1=N | -5.14% [at 5.95 µM] |
| O=C1c2ccccc2C(=O)C1c1ccc2ccccc2n1 | -8.92% |
| C=CC(O)CCCCC (stereo not given) | 6.17% |
| O=S(=O)(O)c1cc(Cl)c(Cl)cc1Cl | -5.26% |
| COc1ccc(/C=C/S(=O)(=O)NC(=O)c2ccc(C)cc2Cl)cc1 | -7.03% |
| O=C(O)c1ccc2c(c1)nc(C(=O)NC1CCN(C3CC3)CC1)n2Cc1cc(-c2ccc(Cl)s2)on1 | -5.13% [at 29.1 µM] |
| CC(C)CC(C)(C)C | 5.84% [at 81.1 µM] |
| CCCCCCCCCCCCN1CCOCC1 | -0.528% |
| Cc1nc(C)c(C)nc1C | 2.51% |
| CC(C)=CCCC(C)C=O (stereo not given) | -4.17% |
| O=[N+]([O-])c1cccc(I)c1 | -5.81% |
| CCCCCCCCCCCCSC#N | -10.2% |
| O=C1OC(=O)C2CC=CCC12 (stereo not given) | -0.724% [at 81.1 µM] |
| CCCC1CCOC(C)S1 (stereo not given) | -4.51% |
| Clc1cccc(C(c2ccc3nc[nH]c3c2)n2ccnc2)c1 (stereo not given) | 4.46% |
| CC1(C)[C@@H]2CC[C@]3(C2)[C@@H]1C(=O)CCC3(C)C | -0.764% |
| CCC(C(=O)O)c1ccc(N2Cc3ccccc3C2=O)cc1 (stereo not given) | -16.1% |

| Compound | activity change, negative = cytotoxicity |
| --- | --- |
| COc1ccc(/C=C/c2cc(OC)cc(=O)o2)cc1 | 7.03% |
| C(/C=C/C=C/Nc1ccccc1)=Nc1ccccc1 | -13.9% |
| CC1(C)CC(O)CC(C)(C)N1[O] | 2.14% |
| O=C(c1ccco1)N1CCNCC1 | -5.28% |
| CCCOC(C)=O | -4.74% |
| O=C(O)c1ccccc1-n1cc(C(=O)O)c(=O)c2cc(Nc3c(F)cc(F)cc3Cl)c(Cl)cc21 | -7.21% |
| Oc1ccc(Oc2ccccc2)cc1 | 0.744% |
| CCOCCn1c(N2CCCN(C)CC2)nc2ccccc21 | 22.8% |
| C=C[Si](OCC)(OCC)OCC | -0.28% |
| O=C(NC1CCN(CCc2c[nH]c3ccccc23)CC1)c1ccccc1 | -17.5% |
| CCc1ccc(C(=O)C(C)CN2CCCCC2)cc1 (stereo not given) | -17.7% |
| CC(C)C[C@H](NC(=O)[C@H](Cc1ccccc1)NC(=O)c1cnccn1)B(O)O | 12.4% |
| CO[C@@H]1[C@@H](O[C@@H]2O[C@H](C)[C@@H](O[C@H]3C[C@@](C)(O)[C@@H](O)[C@H](C)O3)[C@H](N(C)C)[C@H]2O)[C@@H](CC=O)C[C@@H](C)[C@@H](O[C@@H]2CC[C@H](N(C)C)[C@@H](C)O2)/C=C/C=C/C[C@@H](C)OC(=O)C[C@H]1OC(C)=O | -0.0891% |
| CNc1ccccc1 | 9.6% |
| CCCCC(CC)COCCC#N (stereo not given) | -6.09% |
| Nc1ccc(F)cc1F | -24.7% [at 81.1 µM] |
| CC(C)=CCC/C(C)=C/C=N/O | -0.879% |
| O=C(O)c1ccccc1[N+](=O)[O-] | 9.03% |
| O=C(OCCCCCOC(=O)c1ccccc1)c1ccccc1 | 1.54% |
| COc1ccnc2c1CCCCC2S(=O)c1nc2ccccc2[nH]1 (stereo not given) | 0.553% |
